Only some compounds are listed: those with a hit (about 10% of all), similar ones and a draw of the others.
JMJD2A Tudor inh: blocks the human JMJD2A Tudor domain; AlphaScreen JMJD2A-Tudor / H3K4me3 peptide binding; Potency, µM (series often up to 114 µM), for inactives: top-dose activity change, negative = inhibition, actives largely listed as inhibitors; 4.4% of 390,000 active; AID 504339; note: % is set by controls: 0 for no effect and ±100 for the full control effect; nearly all actives have a fitted effect of over 50% in size
G9a inh: blocks human histone lysine methyltransferase G9a | Potency, µM (highest dose often 102 µM), inactives show top-dose activity, negative = inhibition, most hits filed as inhibitors | Q96KQ7 | G9a H3K9 monomethylation, AlphaScreen, 2 h | AID 504332 | 8.8% of 350,000 active; note: % is set by controls: 0 for no effect and ±100 for the full control effect; nearly all actives have a fitted effect of over 75% in size
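Chemiluminescent proximity detection of H3K9 monomethylation, read after 10 min bead incubation in the dark. Reaction: 20 nM G9a, 500 nM biotin-H3K9 peptide, 20 uM SAM cofactor, 2 h, room temperature, following 15 min enzyme-compound preincubation.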
BAZ2B block: blocks human BAZ2B. AID 504333. Potency, µM (titrated, usually from 114 µM), without a hit: at the top dose activity change, negative = inhibition, most hits filed as inhibitors. AlphaScreen BAZ2B-H3K14Ac peptide displacement. Q9UIF8. 4.4% of 360,000 active; note: % is set by controls: 0 for no effect and ±100 for the full control effect; nearly all actives have a fitted effect of over 60% in size
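Multi-concentration screen (max 110 uM) measuring displacement of acetylated histone H3 peptide from BAZ2B by AlphaScreen, using 50 nM protein, 50 nM peptide and 10 ug/mL streptavidin donor plus Ni-chelate acceptor beads.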
HP1b binding inh: inhibitors of HP1-beta chromodomain binding to methylated histone tails | AlphaScreen HP1-beta / biotin-H3K9me3 peptide binding | Potency, µM (doses to about 114 µM), for the others: at the top dose activity change, negative = inhibition, hits mostly inhibitors | 0.56% of 390,000 active | AID 540317; note: nearly all actives have a fitted effect of over 70% in size
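Compound inhibition of the preformed complex between 50 nM HP1-beta and 50 nM biotinylated H3K9me3 peptide was read by AlphaScreen. Buffer was PBS pH 7.4 with 0.01% Tween-20. Incubations ran 30 min at room temperature, with 10 ug/mL donor/acceptor beads.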
GLS inh: blocks human kidney-isoform glutaminase activity; O94925; GLS enzymatic activity, qHTS titration; Potency, µM (doses to about 45.5 µM), without a hit: at the top dose activity change, negative = inhibition, actives largely listed as inhibitors; 0.21% of 410,000 active; note: % is set by controls: 0 for no effect and ±100 for the full control effect
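Human kidney-isoform GLS in 45 mM KH2PO4 pH 8.2, 0.02% Tween-20, with compound, started with 1mM L-Glutamine (added stock). Glutamate oxidase/HRP/Amplex red coupled fluorescence read at start and after 30 min at RT.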
* hit, by the source's call; ? = inconclusive; / = no result shown; [ ] = another dose, or the depositor's remark. Calls come from the whole dose curve; as a rule, active = well fitted curve in the direction sought with a large enough effect; inconclusive = small, poorly fitted or top-dose-only effect, or another doubt; inactive = no such curve, though single readings can be large; an effect the other way counts as inactive or inconclusive. Potency is the fitted concentration of half-maximal effect.

SMILES | JMJD2A Tudor inh | G9a inh | BAZ2B block | HP1b binding inh | GLS inh
CCOC(=O)Cc1nnc(NC(=O)c2ncn[nH]2)s1 | 2µM* | ? | 8.9µM* | 14% | 1%
O=C(O)CCc1ccc(-c2ccc(Cl)cc2)o1 | ? | 4µM* | -36% | -23% | -1%
CCc1cccc2c(C(=O)CSc3nnc(C4CC4)o3)c[nH]c12 | -1% | 38%[12.7 µM] | -4% | 56% | -1%
CC(C)(C)Nc1scc(-c2ccccc2)[n+]1-c1ccccc1 | -33% | 45µM* | 50µM* | -16% | 17%
COc1ccc(N2CCN(C(=O)CCc3c(C)nc4cc(-c5cccc(F)c5)nn4c3C)CC2)cc1 | -1% | -5%[59 µM] | -5% | 49% | 4%
CCN(CCCNC(=O)CSc1cc(=O)n(CC)c2ccccc12)c1cccc(C)c1 | 32µM* | ? | 22µM* | ? | 33%
Cc1ccc2c(C)c(C(=O)N3CCN(Cc4ccc5c(c4)OCO5)CC3)oc2c1C | -33% | 50µM* | ? | 0% | 4%
O=C(NNC1CC(=O)N(c2ccc(F)cc2)C1=O)c1cccnc1 (stereo not drawn) | 6% | 13µM* | -11% | 39% | ?
N#Cc1ccc(CN2CCC3(CC2)CCN(C(=O)c2ccco2)CC3)cc1 | / | -34%[12.7 µM] | / | / | /
COc1ccc(-c2sc(Nc3ccccc3)n[n+]2-c2ccc(F)cc2)cc1Br | ? | ? | -12% | 7% | 1%
NS(=O)(=O)c1ccc(CCNC(=O)COC(=O)Cc2c(F)cccc2Cl)cc1 | -8% | 20% | -3% | 39% | 0%
O=C(Nc1ccc(S(=O)(=O)Nc2nccs2)cc1)c1nn(-c2ccccc2)ccc1=O | 11% | 22µM* | ? | 51% | -2%
CCCCOC(=O)C(C)Nc1n[nH]c(=S)[nH]c1=O (stereo not drawn) | 11µM* | ? | ? | -11% | -20%
CCOC(=O)c1cc(-c2ccc(OC)cc2)n(CCC(=O)Nc2ccc(OC)cc2OC)c1C | ? | ? | -33% | -12% | -3%
CC(C)=CCc1c(O)cc2oc3c(CC=C(C)C)c(O)c(O)c(CC=C(C)C)c3c(=O)c2c1O | 50µM* | 17%[12.7 µM] | 50µM* | 4% | 6%
Cc1ccc(/C=C/C(=O)N2CCN(Cc3ccccc3)CC2)o1 | -24% | 4µM* | ? | -19% | -6%
COc1cccc(CN2CCN(C(=O)c3ccco3)CC2)c1OC | 5.6µM* | / | / | 45µM* | -3%
CCCCN(C)S(=O)(=O)c1ccc(C(=O)Nc2nnc(-c3ccco3)o2)cc1 | -17% | -44% | / | 23% | 0%
CC1CN(Cc2ccccc2Cl)CC(C)O1 (stereo not drawn) | 4.5µM* | 8.9µM* | 32µM* | ? | -5%
CCOc1ccc(CNC(=O)c2ccccc2NC(=O)C2=CSCCO2)cc1 | 32µM* | -11% | -17% | -2% | 8%
CCCCC(CC)CNC(=O)Cc1ccc(-n2c(=O)[nH]c3ccccc3c2=O)cc1 (stereo not drawn) | -7% | 8%[59 µM] | 1% | 17% | 4%
O=[S+]([O-])(c1c(F)cccc1F)N1CCN([S+](=O)([O-])c2cccc3nonc23)CC1 | -14% | / | / | / | /
O=c1[nH]nc(SCc2nc3ccccc3s2)n1C1CC1 | -16% | 7.9µM* | -6% | 23% | -4%
Cc1cc(=O)[nH]c2nnc(SCC(N)=O)n12 | -13% | 6%[59 µM] | 1% | 8% | -8%
COc1ccc2c(c1)C(NC(C)=O)C(=O)N2CCc1ccccc1 (stereo not drawn) | -25% | -22% | -12% | 32% | -8%
SMILES | JMJD2A Tudor inh | G9a inh | BAZ2B block | HP1b binding inh | GLS inh
COc1ccc(C(=O)OCC(=O)NC2CC2)cc1F | -3% | / | / | 22% | -20%
O=C(c1ccccc1)c1ccc2ccccc2c1 | 215% | / | / | 315% | ?
CC1CN(S(=O)(=O)c2ccc(CN3C(=O)c4cccnc4C3=O)s2)c2ccccc2O1 (stereo not drawn) | -32% | / | -38% | 16% | 1%
COc1ccc(-n2nc(-c3ccc(C)cc3)c3cnc4cc(F)c(F)cc4c32)cc1 | 0% | -5%[59 µM] | / | 40% | 2%
CCOc1ccc(C=NN2CCCCCC2)cc1OCC | 40µM* | / | / | ? | 6%
CCCc1cc(=O)[nH]c(SCC(=O)N2CCN(c3ccccc3)CC2)n1 | -7% | 3%[59 µM] | -19% | 28% | -7%
COc1cc(/C=C2\SC(=Nc3ccccc3)N(CCc3c[nH]c4ccccc34)C2=O)ccc1OC(C)C(=O)O (stereo not drawn) | 56µM* | 6.3µM* | 45µM* | ? | 25%
CC1CCN(C(=O)CN2C(=O)NC3(CCCc4ccccc43)C2=O)CC1 (stereo not drawn) | -4% | ? | 19% | 32% | 8%
CCOC(=O)CCCCC(=O)c1[nH]c(=O)[nH]c1CSc1nc(-c2ccccc2)c(C#N)c(=O)[nH]1 | ? | ? | 35µM* | 20% | 36%
COC(=O)c1ccc(SC2CCCCC2)c([N+](=O)[O-])c1 | ? | 16µM* | ? | -21% | -14%
Cc1ccc(CNc2ncnc3ccc(-c4ccc(CO)o4)cc23)o1 | / | / | / | / | 14%
CCC1Sc2ccc(S(=O)(=O)CCC(=O)Nc3ccccc3Br)cc2NC1=O (stereo not drawn) | -8% | 6%[59 µM] | -19% | 42% | -8%
Cc1ccc(Cc2c(-c3ccccc3)nc3cc(C)c(Br)c(C)n23)cc1 | / | / | / | / | -20%
CCNC(=O)CC1C(=O)N(c2ccc(C)cc2)C(=O)N1Cc1ccc(C)cc1 (stereo not drawn) | -7% | -6%[59 µM] | -4% | 6% | -6%
CCOc1ccc(C(=O)Nc2cc(-c3ccccc3)no2)cc1 | -21% | -3%[59 µM] | -1% | 29% | -6%
COc1ccccc1NC(=O)COC(=O)C1=NN(c2ccccc2)C(=O)CC1 | 1% | / | / | 6% | 1%
CNc1c(C(=O)O)ccc2c1C(=O)c1ccccc1C2=O | -31% | 14µM* | 35µM* | 45µM* | 1%
COc1cc(/C=C2\CC/C(=C\c3ccc(OCCO)c(OC)c3)C2=O)ccc1OCCO | -18% | 45µM* | -21% | -2% | 0%
CN(Cc1ccccc1)c1nc2c(S(=O)(=O)c3cccc(Cl)c3)nnn2c2ccsc12 | -16% | -9%[59 µM] | -9% | 0% | -2%
COc1ccccc1CN1CC(C(=O)N2CCC(C(=O)c3ccccc3)CC2)CCC1=O (stereo not drawn) | 21% | 20% | -16% | 48% | -3%
CC(C)n1c(=O)c2c(O)cc(=O)oc2c2ccccc21 | 50µM* | -9%[0.0925 µM] | -2% | 2% | -3%
CN(C)/N=C/c1ccc(Sc2ccccc2[N+](=O)[O-])o1 | 40µM* | 25µM* | 20µM* | 35µM* | 26%

Screens from PubChem BioAssay.
